Measured values published in PubChem BioAssay AID1619 (SRMLSC, 2009).
Screen size: about 220,000 compounds; about 830 (0.38%) were called active.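 How the source made its calls: active means compound inhibiting the enzyme by more than half at any dose during confirmatory dose-response retesting; inconclusive means strong single-dose inhibitors picked by rank but not retested; inactive means the rest.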 Only a sample is shown. Measured potencies and affinities stand elsewhere.

Each compound was assayed against Leucine aminopeptidase (Plasmodium falciparum (isolate 3D7)) (UniProt Q8IL11) (assay: P. falciparum M17LAP inhibitors, primary screen, biochemical, fluorogenic H-Leu-NHMec substrate, 1536-well (AID 1619;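 further: plate controls were full reaction with DMSO carrier for no effect and no enzyme background for full effect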)). Conditions: recombinant M17LAP, H-Leu-NHMec fluorogenic kinetic assay; at 30 µM; hits give high values.
Sequence of Leucine aminopeptidase (Plasmodium falciparum (isolate 3D7)) (Q8IL11 whole entry, looked up): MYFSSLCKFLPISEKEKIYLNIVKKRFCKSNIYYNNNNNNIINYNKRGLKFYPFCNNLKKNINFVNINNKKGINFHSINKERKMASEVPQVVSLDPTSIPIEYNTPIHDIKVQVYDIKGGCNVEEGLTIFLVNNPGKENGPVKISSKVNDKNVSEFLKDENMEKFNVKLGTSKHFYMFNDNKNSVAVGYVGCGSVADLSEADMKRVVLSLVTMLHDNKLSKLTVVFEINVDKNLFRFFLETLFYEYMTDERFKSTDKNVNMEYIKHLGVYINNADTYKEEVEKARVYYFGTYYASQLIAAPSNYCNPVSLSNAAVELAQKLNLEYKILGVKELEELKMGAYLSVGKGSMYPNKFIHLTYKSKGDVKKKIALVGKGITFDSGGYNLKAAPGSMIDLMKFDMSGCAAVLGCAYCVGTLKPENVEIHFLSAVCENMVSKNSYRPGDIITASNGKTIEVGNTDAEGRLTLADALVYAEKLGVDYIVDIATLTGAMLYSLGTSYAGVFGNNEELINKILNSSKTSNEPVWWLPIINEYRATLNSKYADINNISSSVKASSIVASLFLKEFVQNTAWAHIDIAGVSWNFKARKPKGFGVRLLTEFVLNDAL

inhibition, inactive:
CC(=O)Nc1cccc(C(=O)/C=C/c2ccco2)c1 17.6%, O=C(O)c1ccccc1/C=N/N1CCN(C2c3ccccc3-c3ccccc32)CC1 -1.62%, Brc1ccc(C2=Nn3c(nnc3-c3n[nH]c4c3CCC4)SC2)cc1 6.03%, CCn1c(O)c(N=N)c2ccccc21 12.4%, O=C(N/N=C/c1coc2ccccc2c1=O)c1cc(O)cc(O)c1 29.1%, O=C(N/N=C/c1coc2ccccc2c1=O)c1ccccc1 11.9%, Cc1c(C(=O)N2CCCC2)sc(NC(=O)c2cccc(Cl)c2)c1C#N 18.9%, O=C(CSc1ncccn1)NCc1ccc(F)cc1 2.25%, Cc1ccc(SCC(=O)NCCC2=CCCCC2)cc1 -5.26%, O=C(COC(=O)c1cccnc1Cl)NCCC1=CCCCC1 3.53%, O=C(COC(=O)c1cccnc1SCC(=O)NCc1ccccc1)NCc1ccccc1 5.78%, O=C(CSc1ccccc1C(=O)O)NCc1ccco1 16.5%, O=C(CSc1ccccc1C(=O)O)NCc1ccccc1 17.3%, Cc1cccc2cc(C(c3nnnn3Cc3ccccc3)N3CCN(c4ccccc4)CC3)c(=O)[nH]c12 (configuration not stated) 2.86%, COc1ccc(N2C(=O)CC(SCCc3nc4ccccc4[nH]3)C2=O)cc1 (configuration not stated) 5.58%, CC1=C(C(=O)NCc2ccccc2)C(c2cccs2)n2ncnc2N1 (configuration not stated) -3.95%, O=C(NNC(=S)Nc1ccccc1)Nc1ccccc1 9.53%, COCCNC(=O)/C(C#N)=C/c1ccc(C)o1 23.4%, N#C/C(=C/c1ccc(N2CCOCC2)o1)C(=O)Nc1ccccc1 11.7%, N#C/C(=C\c1ccc(N2CCOCC2)o1)C(=O)NCC1CCCO1 (configuration not stated) 51%, N#C/C(=C\c1ccc(N2CCOCC2)o1)C(=O)Nc1ccc(O)cc1 43.7%, N#C/C(=C\c1ccc(N2CCOCC2)o1)C(=O)NC1CCCCC1 48.6%, N#C/C(=C\c1ccc(N2CCOCC2)o1)C(=O)NCCc1ccccc1 10.1%, CCN1CCN(Cc2ccc(NC(=O)c3cc(NC(=O)C4=NN(c5ccccc5)C(=O)C4)cc(OC)c3)cc2C(F)(F)F)CC1 6.5%, CCn1c(SCC(=O)OCc2ccccc2)nnc1-c1ccco1 4.57%, CCOC(=O)COc1ccccc1/C=C1/NC(=O)NC1=O -4.69%, CCOC(=O)c1c(C)[nH]c(C(=O)OCC(=O)Nc2ccc(OCC)cc2)c1C -8.26%, COc1ccc(C(C)C)cc1S(=O)(=O)n1ccnc1C -18.1%, COC1=Cc2c(ccc3ccc(=O)oc23)OC1(C)C -5.99%, CC(Sc1nc(-c2ccccc2)cc(=O)[nH]1)C(=O)O (configuration not stated) 22.4%, CCC(Sc1nc(-c2ccccc2)cc(=O)[nH]1)C(=O)O (configuration not stated) 10%, COc1cccc(CNC(=O)CN2C(=O)CSc3ccc(S(=O)(=O)N4CCCC4)cc32)c1 1.2%, COc1ccc(C(=O)NCC(=O)OCC(=O)Nc2c(C)n(C)n(-c3ccccc3)c2=O)cc1 5.29%, c1ccc(COc2ccccc2CNc2nn[nH]n2)cc1 6.74%, COc1ccc(CNc2nn[nH]n2)cc1OC 26.5%, COc1ccc(/C=N/NC(=S)N[C@H]2CC3CCC2C3)cc1 (some centres not stated) 3.46%, COc1ccc(C(=O)Nc2nc3cc(OC)c(OC)cc3c(=O)[nH]2)cc1 0.22%, CC1CCC2(CC1)NC(=O)N(CC(=O)N1CCN(S(=O)(=O)c3ccccc3)CC1)C2=O (configuration not stated) 5.42%, CS(=O)(=O)CCC(C(=O)N1CCOCC1)N1C(=O)c2cc(Cl)c(Cl)cc2C1=O (configuration not stated) 6.46%, COc1cccc(Nc2ncnc3ccccc23)c1 13.6%, Cc1cccc(Nc2ncnc3ccc(Br)cc23)c1 5.43%, COc1cccc(Nc2ncnc3c2cnn3C)c1 16.4%, Cc1cccc(Nc2ncnc3ccccc23)c1 19.2%, CCN1C(=O)/C(=C\c2nc3ccccc3c(=O)n2-c2ccccc2)c2ccccc21 -3.98%, CCOC(=O)c1cnc2c(C)c(Cl)ccc2c1Nc1ccc(S(=O)(=O)Nc2ncccn2)cc1 -6.24%, CC(=O)NC(O)C(=O)c1ccco1 (configuration not stated) 3.51%, C=CCn1c(SCC(=O)Nc2c(C)cccc2C)nnc1-c1ccncc1 -1.77%, COc1ccc(C(=O)COC(=O)C2CCC(=O)N2)cc1 (configuration not stated) -3.64%, Cc1ccc2nc(SCCC(=O)O)cc(C)c2c1 43.9%, Nc1nc(-c2ccccc2Br)cs1 -3.14%, Cc1cc(C)nc(Nc2n[nH]c(-c3ccccc3Br)n2)n1 -2.55%, CC(C)CC(C(=O)O)N1C(=O)[C@@H]2[C@H](C1=O)[C@@H]1C[C@H]2C(Br)C1Br (some centres not stated) 42.5%, Cc1[nH]n(-c2ncc(-c3ccccc3)s2)c(=O)c1C(c1ccc(Br)cc1)C(C#N)C#N (configuration not stated) 6.12%, Cc1[nH]n(-c2ncc(-c3ccccc3)s2)c(=O)c1C(c1ccc(Cl)cc1)C(C#N)C#N (configuration not stated) 21.9%, O=C(COC(=O)Cc1c[nH]c2ccccc12)Nc1ccccc1 0.86%, CC(C)(C)c1ccc(C(=O)C2CCCN(C(=O)C3CCOCC3)C2)cc1 (configuration not stated) -15.1%, O=C(CN1CCC(n2nnc3cc(C(F)(F)F)ccc32)CC1)N1CCc2ccccc21 10.6%, Cc1ccc(CSCCNC(=O)CN2C(=O)c3ccccc3S2(=O)=O)cc1 46.9%, CC(C)(C)SCCNC(=O)CN1C(=O)c2ccccc2S1(=O)=O 32.2%, O=C(CN1C(=O)c2ccccc2S1(=O)=O)NCCC1=CCCCC1 43.9%, Cc1ccc(SCCNC(=O)CN2C(=O)c3ccccc3S2(=O)=O)cc1 54.1%, COc1ccc(CCNC(=O)CN2C(=O)c3ccccc3S2(=O)=O)cc1 34.7%, O=C(CN1C(=O)c2ccccc2S1(=O)=O)Nc1ccccc1C(=O)NCc1ccco1 23.5%, Cc1ccc(N(C(C)C(=O)O)S(=O)(=O)c2c(C)[nH]c(=O)[nH]c2=O)cc1 (configuration not stated) 3.87%, c1ccc(Cn2nnc3c(N4CCc5ccccc54)ncnc32)cc1 -4.35%, CCCNC(=O)NS(=O)(=O)c1cnccc1Sc1ccc(Cl)c(Cl)c1 9.08%, Cc1ccc(NC(=O)Cn2cccc2C2=NC(c3ccccc3)CO2)cc1C (configuration not stated) -6.31%, COC(=O)CSc1nc2cc3c(cc2cc1C)OCO3 -14.1%, Cc1c(Br)ccc(NC(=O)CCN2C(=O)C3C4CCC(C4)C3C2=O)c1C (configuration not stated) 15.8%, Cc1cc(NC(=O)CCN2C(=O)C3C4CCC(C4)C3C2=O)cc(C)c1Br (configuration not stated) 3.99%, O=C(NCc1ccccn1)C(=O)N/N=C/c1ccc2c(c1)OCO2 9.75%, Nc1nc2c(s1)CC(c1ccccc1)CC2 (configuration not stated) 18.1%, Nc1nc2c(s1)C(=O)CCC2 12.6%, COc1ccc(Nc2ncc3c(n2)CC(c2ccc(OC)cc2)CC3=O)cc1 (configuration not stated) 0.52%, COc1ccc(C2CC(=O)c3sc(NC(C)=O)nc3C2)cc1 (configuration not stated) -0.56%, O=C(CSc1ncn(-c2ccccc2)n1)Nc1ccc2c(c1)OCCO2 27.7%, CCc1c(C)nc(SCC(=O)Nc2ccc(Br)cc2)[nH]c1=O 19.5%, CC(C)c1nc(SCC(=O)Nc2ccc3c(c2)OCCO3)n[nH]1 20.1%, Cc1csc(SCC(=O)Nc2ccc3c(c2)OCCO3)n1 -1.69%, Nc1nc(SCC(=O)Nc2ccc3c(c2)OCO3)n[nH]1 4.7%, CC(C)C(=O)Nc1nnc(SCC(=O)Nc2ccc3c(c2)OCO3)s1 14.7%, CCCC(=O)Nc1nnc(SCC(=O)Nc2ccc3c(c2)OCCO3)s1 -3.46%, Cc1cc(=O)[nH]c(SCC(=O)Nc2ccc3c(c2)OCCO3)n1 36.2%, CCc1nc(SCC(=O)N2CCN(c3ccccc3)CC2)c2c(=O)n(C)c(=O)n(C)c2n1 3.46%, O=C(Nc1ccc(S(=O)(=O)NCc2ccco2)cc1)C1CCCCC1 2.33%, CC(=O)c1sc(NC(=O)CCOc2ccccc2)nc1C -0.71%, CCN1CCN(C(=O)CN(C)S(=O)(=O)c2ccc(Cl)cc2)CC1 -6.75%, CC(C)CNC(=O)C1CCN(c2ccc(S(=O)(=O)N3CCOCC3)cc2)CC1 -3.46%, CSc1nc(Cc2ccccc2)nc2ccccc12 0.06%, COc1ccc2c(c1)c(C(=O)N/N=C/c1cccc(O)c1)c(C)n2C 11.1%, COc1ccc2c(c1)c(C(=O)N/N=C/c1ccc(OC)c(OC)c1)c(C)n2C -4.74%, COCCNC(=O)CN(c1ccccc1OC)S(C)(=O)=O 6.69%, CC(=O)Nc1ccc(NC(=O)/C=C/c2ccccc2)cc1 -5.95%, COc1cccc(OCCCCN2CC(C)OC(C)C2)c1 (configuration not stated) 8.69%, CSc1nc2cc(Cl)ccc2s1 -8.15%, O=C1OCCC1Sc1nc2cc(Cl)ccc2s1 (configuration not stated) 11.7%, Cc1cc(C(F)(F)F)nc(SCC(=O)NC2CC3CCC2C3)n1 (configuration not stated) 4.48%
